Experimental data: the supplement of paper PMC6555819

Columns and labels:
Assay in all cases: PBM binding z-score (relative to random genomic background probes); higher = stronger binding; sequences stand for … in GC…GCGATTGACAGCGTAGAATGAAGG
[1] = tested on: FXR:RXRa (NR concentration 270 nM, RXRa partner concentration 90 nM)
Summary of the method: (§1)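 The probes on custom Agilent 4×180K protein-binding microarrays were double-stranded, with 34-nt variable regions bearing direct-repeat seeds, single-nucleotide variants, half-site ablations and random human genomic background sequences. Incubation lasted 1 h with ligand-free nuclear receptor dimers in PBS pH 7.4, 2% milk, 0.02% Triton X-100, 1 mM DTT, 0.2 mg/mL BSA and 0.4 mg/ml salmon testes DNA. Antibodies against each partner (one per run) detected bound dimers, and fluorescence scans were regression-normalized. Binding z-scores take the random background probes as reference.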

[2] = tested on: LXRa:RXRa (NR concentration 270 nM, RXRa partner concentration 90 nM)
Summary of the method: as §1

[3] = tested on: LXRa homodimer (NR concentration 270 nM)
Summary of the method: as §1

[4] = tested on: LXRb:RXRa (NR concentration 270 nM, RXRa partner concentration 90 nM)
Summary of the method: as §1

[5] = tested on: LXRb homodimer (NR concentration 270 nM)
Summary of the method: as §1

[6] = tested on: PPARa:RXRa (NR concentration 270 nM, RXRa partner concentration 90 nM)
Summary of the method: as §1

[7] = tested on: PPARg:RXRa (NR concentration 180 nM, RXRa partner concentration 90 nM)
Summary of the method: as §1

[8] = tested on: PPARg:RXRa 270nM:90nM, anti-RXR (NR concentration 270 nM, RXRa partner concentration 90 nM)
Summary of the method: as §1

[9] = tested on: PPARg:RXRa 30nM:10nM, anti-RXR (NR concentration 30 nM, RXRa partner concentration 10 nM)
Summary of the method: as §1

[10] = tested on: PPARg:RXRa 90nM:30nM, anti-RXR (NR concentration 90 nM, RXRa partner concentration 30 nM)
Summary of the method: as §1

[11] = tested on: PPARg:RXRa DBDmut IVT, anti-RXR (DBD mutation: RXRa K156A/R161A, NR concentration 270 nM, RXRa partner concentration 90 nM)
Summary of the method: as §1

[12] = tested on: PPARg:RXRa IVT, anti-PPARg (NR concentration 270 nM, RXRa partner concentration 90 nM)
Summary of the method: as §1

[13] = tested on: PPARg DBDmut:RXRa IVT, anti-PPARg (DBD mutation: PPARg1 K132A/R137A, NR concentration 270 nM, RXRa partner concentration 90 nM)
Summary of the method: as §1

[14] = tested on: PPARg DBDmut IVT, anti-PPARg (DBD mutation: PPARg1 K132A/R137A, NR concentration 270 nM)
Summary of the method: as §1

[15] = tested on: PPARg homodimer (NR concentration 180 nM)
Summary of the method: as §1

[16] = tested on: PXR:RXRa (NR concentration 270 nM, RXRa partner concentration 90 nM)
Summary of the method: as §1

[17] = tested on: PXR homodimer (NR concentration 270 nM)
Summary of the method: as §1

[18] = tested on: RARa:RXR (NR concentration 270 nM, RXRa partner concentration 90 nM)
Summary of the method: as §1

[19] = tested on: RARa homodimer (NR concentration 270 nM)
Summary of the method: as §1

[20] = tested on: RARb:RXRa (NR concentration 270 nM, RXRa partner concentration 90 nM)
Summary of the method: as §1

Sequence	PBM binding z-score [1]	PBM binding z-score [2]	PBM binding z-score [3]	PBM binding z-score [4]	PBM binding z-score [5]	PBM binding z-score [6]	PBM binding z-score [7]	PBM binding z-score [8]	PBM binding z-score [9]	PBM binding z-score [10]	PBM binding z-score [11]	PBM binding z-score [12]	PBM binding z-score [13]	PBM binding z-score [14]	PBM binding z-score [15]	PBM binding z-score [16]	PBM binding z-score [17]	PBM binding z-score [18]	PBM binding z-score [19]	PBM binding z-score [20]
CCTAGCAGGCCAATGTGGGTCACTCAAGGCTTGA	0.735	1.67	-0.413	0.94	-1.16	3.33	1.94	2.65	0.359	1.74	4.05	4.91	-0.196	-1.11	0.296	1.24	-0.313	1.55	-0.725	1.54
TCCTATAGGTAAAGGTGAAAGTCGAACGATATGA	1.05	1.25	-0.0559	1.25	-0.199	3.07	2.77	3.93	3.81	3.96	2.74	3.09	0.482	0.679	0.768	1.12	-0.316	1.49	0.203	1.96
TCAGCTAGGTCAACGATGGTCAGCTAATCTGCTA	3.13	2.34	-0.215	1.41	-0.491	3.2	2.64	2.95	2.5	2.66	4.15	4.22	-0.361	-0.524	1.38	1.42	-0.591	1.96	-0.477	4.05
ACTAGTTGGGCAGCTGAGGTCACACACAATTCGG	2.42	2.48	1.5	2.74	0.155	3.31	1.34	1.8	0.192	1.26	1.04	1.73	0.77	0.164	2.17	4.46	1.48	4.23	0.707	3.05
CGGCCAAGGTCAAGGTCAGTGAAAGAGACTCGAA	7.61	5.58	0.407	4.63	0.323	6.12	6.44	6.23	2.33	4.85	3.44	4.67	0.246	-0.532	3.93	5.02	0.799	5.17	1.18	5.71
CAAACTAGGTCACCGGAAGGTAAAAGTCCGCATG	4.56	3.72	0.573	2.66	0.507	5.39	9.08	7.23	5.39	7.11	8.41	8.97	5.23	6.11	4.02	2.47	0.103	3.44	0.872	4.32
TCGAATAGGTTAGTCGGGGCATTCAGCCAACATA	0.693	0.608	-0.0621	1.02	-0.284	1.29	0.133	1.54	2.74	1.94	2.05	0.81	-0.355	-0.412	0.278	0.59	0.0716	0.628	-0.516	1.06
ATATGTAGGTTAAGGGTCATTCAGGTTGGTTCGC	5.11	5.05	3.62	4.41	1.4	6.68	11.5	9.78	10.3	11.1	7.43	7.64	1.5	1.61	4	5.48	2.98	5.87	2.71	3.79
CGAACTAGGTTAGAACAGGACAGTGAAGGATGAT	0.283	0.174	-0.0175	-0.235	0.0334	1.22	1.6	1.27	0.448	0.886	5.02	4.21	0.977	0.101	0.487	-0.0109	-0.256	0.212	-0.0731	0.527
AGGATGAGGTTAAGATCAGGGAAACAGAATACAT	2.5	2.06	0.0836	2.16	0.492	3.06	1.63	1.38	0.783	1.01	-0.114	0.973	0.72	0.516	1.27	1.56	1.2	1.9	1.63	2.1
TCCTGTAGATCAACAGGAGGTTAAGAAAGATCGA	-0.0851	1.1	0.0543	0.973	-0.977	1.28	-0.00253	1.25	2.01	1.49	0.771	0.245	-0.0559	0.308	0.0427	0.654	-0.17	1.02	-0.715	0.535
CGTCCAAGTTCAATGCTAGGTCAGTGAAAGCATT	3.05	3.56	2.36	1.92	0.297	2.42	-0.0137	0.79	-0.404	0.397	0.331	0.878	0.0119	0.59	2.95	4.21	4.73	3.6	1.33	3.79
ACTACTTGGTCAGCTGAGGTCACACACAATTCGG	3.83	3.9	3.15	3.97	1.27	3.76	2.24	2.68	0.841	1.7	2.16	2.81	0.583	1.36	4.02	5.72	1.85	4.92	0.831	3.59
TCACGGAGGACACGAAGGTCAGAGCTTTCCAGAG	1.21	1.07	0.259	0.963	-1.12	1.99	0.712	1.52	2.16	1.87	1.52	0.826	-1.19	-0.604	1.45	1.98	1.22	2.3	0.266	3.44
CCTACTGGGCCAAAGGGCATTGATTCCAATGCTC	0.0219	0.199	-0.482	0.36	-1.02	4.61	10.3	9.18	8.24	9.29	4.36	5.09	0.51	-0.625	1.09	0.249	-0.593	0.757	-0.681	1.59
CGTCCATGGTCAATGCTAGGTCAGTGAAAGCATT	0.15	0.428	0.451	0.222	-0.306	0.49	-0.131	-0.408	-0.327	-0.269	0.278	0.623	-0.309	-0.685	0.231	0.368	-0.367	0.816	-0.251	2.17
CAAACTAGGACAAAGGTCAAAGTCGAGCCAACCA	6.31	6.08	4.5	5.58	2.61	7	12.1	10.6	10.9	11.9	6.48	7.54	2.91	1.8	4.89	5.62	2.1	6.43	3.25	4.8
GCGACTGGCGCAAAGCAGGTTACCATAAGGTTGG	-0.457	-0.431	-0.662	-0.683	-1.4	-0.182	0.258	-0.247	-0.734	-0.475	-0.223	-0.321	-1.05	-1.11	-0.736	-0.34	-0.486	-0.0579	-0.958	-0.386
CCTACGGGGCCAAAAAGGTCATTGATGCCGATAA	3.94	4.35	2.76	4.36	0.0213	4.67	1.63	2.97	0.7	1.77	0.493	1.52	-1.13	-0.859	2.87	5.34	9.18	5.07	0.847	4.26
GGAACGAAGGCATTCGAGTTGATAGCATGGCGAT	-0.551	-0.66	-0.692	-1.09	-1.23	-1.8	0.416	-0.825	-0.794	-0.901	-0.318	-0.69	-0.596	-0.862	-1.41	-0.315	-0.602	-0.623	-0.628	-0.659
GCTTACGGGTCAAAGGTAATAGCATGAATAGAAT	6.06	4.07	-0.0184	4.32	0.154	6.32	9.59	8.1	7.14	8.44	4.96	5.28	1.42	0.842	1.61	4.26	-0.182	6.23	0.248	3.87
CCTTACGGGTCACTGACAGGGTATAGCATTTGGA	4.47	3.35	0.0232	2.72	-0.363	4.64	3.98	4.07	1.2	2.69	2.63	3.31	0.282	0.192	1.91	2.87	-0.101	3.64	0.315	3.73
GCCACTGGGGCAAAGCAGGTTACCATAAGGTTGG	0.159	0.154	-0.633	-0.0213	-0.866	1.67	2.09	2.57	0.133	1.47	5.67	5.29	0.444	-0.613	0.322	0.224	-0.707	1.06	-0.774	1.01
CCGACTGGGGCAGAAAGGTTACCTTACCATCCGG	-0.0725	0.286	-0.251	0.547	-1.39	1.73	1.36	2.55	0.398	1.91	1.43	1.85	-1.35	-1.29	0.0892	0.658	-0.611	1.48	-0.873	1.5
CCTGCTAGGTCAATGGTCAGCGAAAGCAGCTCGC	2.75	2.4	-0.241	1.4	0.134	3.37	5.06	5.2	3.2	5.18	4.19	4.06	0.555	-0.25	1.7	0.865	-0.255	1.87	-0.0474	3.71
CCTACTGGGCTATCAGGTCATTGATATCAACGTT	1.15	0.988	0.914	1.16	-0.189	2.01	1.45	2.47	0.664	2.01	3.17	4.19	0.0312	-0.392	0.841	1.33	0.575	1.41	0.294	1.55
GCTAGTTGGTCAGTAAAAGGTCACACAGCGGTCG	3.2	4.47	4.65	4.17	0.715	4.62	2.84	4.58	2.15	4.37	1.19	2.6	-0.374	-0.109	8.6	5.42	1.17	6.43	4.55	4.32
CGAACTAGGTCATCCAGGACACTGAATACATTGA	4.41	3.1	0.974	2.29	0.265	4.94	7.9	6.43	3.85	5.81	8.38	8.23	3.17	1.12	2.19	2.31	1.65	2.99	1.29	3.98
